PubChem BioAssay AID651919 (Sanford-Burnham Center for Chemical Genomics, 2012)
Several values for one entry are separate records, joined by “and”; a condition that tells them apart may be missing. Equal values may be shown once.

Target: C-X-C chemokine receptor type 6 (Homo sapiens) (UniProt O00574)
Assay: CXCR6 and CXCR5 receptor antagonist panel, profiling panel, selectivity assay for CXCR6 antagonist project, cell-based, CHO-K1 PathHunter beta-arrestin, luminescence, set 4 (AID 651919)
Details: run 2, at 79 µM (top of the series)

Sequence of C-X-C chemokine receptor type 6 (Homo sapiens) (O00574 whole entry, looked up): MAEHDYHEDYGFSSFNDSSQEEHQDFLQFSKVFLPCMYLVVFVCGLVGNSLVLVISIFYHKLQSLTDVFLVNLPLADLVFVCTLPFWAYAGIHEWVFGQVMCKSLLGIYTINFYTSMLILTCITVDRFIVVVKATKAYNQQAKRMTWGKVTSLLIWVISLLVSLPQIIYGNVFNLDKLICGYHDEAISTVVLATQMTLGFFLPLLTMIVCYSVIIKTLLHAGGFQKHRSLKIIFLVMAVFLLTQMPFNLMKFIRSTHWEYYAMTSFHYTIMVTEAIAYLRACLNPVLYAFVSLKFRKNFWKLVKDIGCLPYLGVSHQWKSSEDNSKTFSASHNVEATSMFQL

Row | SMILES | inhibition
1 | COc1ccc(NC(=O)CN2C3CCCC2CC(NC(=O)c2ccc(OC)c(OC)c2)C3)cc1 (centres undefined) | -3.76%
2 | COc1ccc(C(=O)NC2CC3CCCC(C2)N3CC(=O)Nc2ccc(F)cc2)cc1OC (centres undefined) | 29.3%
3 | COc1ccc(C(=O)NC2CC3CCCC(C2)N3CC(=O)Nc2ccccc2)cc1OC (centres undefined) | 30.3%
4 | COc1ccc(C(=O)NC2CC3CCCC(C2)N3CC(=O)Nc2ccc(C)cc2)cc1OC (centres undefined) | 4.86%
5 | COc1ccc(C(=O)NC2CC3CCCC(C2)N3CC(=O)Nc2ccc(Cl)cc2)cc1OC (centres undefined) | 14.6%
6 | COc1cccc(C(=O)NC2CC3CCCC(C2)N3CC(=O)Nc2ccc(Cl)cc2)c1 (centres undefined) | -8.76%
7 | COc1cc(C(=O)NC2CC3CCCC(C2)N3CC(=O)Nc2ccc(Cl)cc2)cc(OC)c1OC (centres undefined) | 90.4%
8 | COc1cc(C(=O)NC2CC3CCCC(C2)N3CC(=O)Nc2ccccc2Cl)cc(OC)c1OC (centres undefined) | 100% and 99.1%
9 | COc1cccc(C(=O)NC2CC3CCCC(C2)N3CC(=O)Nc2ccccc2)c1 (centres undefined) | 8.64%
10 | COc1ccc(NC(=O)CN2C3CCCC2CC(NC(=O)c2cc(OC)cc(OC)c2)C3)cc1 (centres undefined) | -0.62%
11 | COc1ccc(NC(=O)CN2C3CCCC2CC(NC(=O)c2ccc4c(c2)OCO4)C3)cc1 (centres undefined) | 4.54%
12 | COc1ccc(NC(=O)CN2C3CCCC2CC(NC(=O)c2cc(OC)c(OC)c(OC)c2)C3)cc1 (centres undefined) | 61.4%
13 | Cc1ccc(NC(=O)CN2C3CCCC2CC(NC(=O)c2ccc4c(c2)OCO4)C3)cc1 (centres undefined) | 5.62%
14 | COc1cc(OC)cc(C(=O)NC2CC3CCCC(C2)N3CC(=O)Nc2ccccc2)c1 (centres undefined) | 3.13%
15 | COc1cccc(C(=O)NC2CC3CCCC(C2)N3CC(=O)Nc2ccc(C)cc2)c1 (centres undefined) | 3.25%
16 | COc1ccccc1NC(=O)CN1C2CCCC1CC(NC(=O)c1cc(OC)c(OC)c(OC)c1)C2 (centres undefined) | 98.2%
17 | COc1ccc(C(=O)NC2CC3CCCC(C2)N3CC(=O)Nc2ccc(C)cc2)cc1 (centres undefined) | 6.15%

Row | SMILES | inhibition
18 | COc1ccc(C(=O)NC2CC3CCCC(C2)N3CC(=O)Nc2ccccc2)cc1 (centres undefined) | 8.56%
19 | COc1ccc(CN2C3CCCC2CC(NC(=O)c2cc(OC)c(OC)c(OC)c2)C3)cc1 (centres undefined) | 56.8%
20 | COc1cc(OC)cc(C(=O)NC2CC3CCCC(C2)N3CC(=O)Nc2ccc(Cl)cc2)c1 (centres undefined) | -8.8%
21 | O=C(CN1C2CCCC1CC(NC(=O)c1ccc3c(c1)OCO3)C2)Nc1ccccc1 (centres undefined) | 5.06%
22 | COc1cc(C(=O)NC2CC3CCCC(C2)N3CC(=O)Nc2ccccc2)cc(OC)c1OC (centres undefined) | 94% and 90.4%
23 | O=C(CN1C2CCCC1CC(NC(=O)c1ccc3c(c1)OCO3)C2)Nc1ccc(Cl)cc1 (centres undefined) | -3.16%
24 | O=C(CN1C2CCCC1CC(NC(=O)c1ccccc1)C2)Nc1ccccc1 (centres undefined) | 7.76%
25 | O=C(CN1C2CCCC1CC(NC(=O)c1ccc3c(c1)OCO3)C2)Nc1ccc(F)cc1 (centres undefined) | -2.79%
26 | COc1ccc(NC(=O)CN2C3CCCC2CC(NC(=O)c2ccc(OC)cc2)C3)cc1 (centres undefined) | 4.54%
27 | COc1cc(C(=O)NC2CC3CCCC(C2)N3CC(=O)Nc2ccc(C)cc2)cc(OC)c1OC (centres undefined) | 77.6%
28 | COc1cc(C(=O)NC2CC3CCCC(C2)N3CC(=O)Nc2ccc(F)cc2)cc(OC)c1OC (centres undefined) | 81.3%
29 | COc1cc(OC)cc(C(=O)NC2CC3CCCC(C2)N3CC(=O)Nc2ccc(C)cc2)c1 (centres undefined) | 55.4%
30 | COc1cccc(C(=O)NC2CC3CCCC(C2)N3CC(=O)Nc2ccc(F)cc2)c1 (centres undefined) | 2.48%
31 | COc1ccc(C(=O)NC2CC3CCCC(C2)N3CC(=O)Nc2ccc(F)cc2)cc1 (centres undefined) | -0.539%
32 | COc1ccc(NC(=O)CN2C3CCCC2CC(NC(=O)c2cccc(OC)c2)C3)cc1 (centres undefined) | -0.0157%
33 | COc1ccc(C(=O)NC2CC3CCCC(C2)N3CC(=O)Nc2ccc(Cl)cc2)cc1 (centres undefined) | -10.3%
34 | COc1cc(OC)cc(C(=O)NC2CC3CCCC(C2)N3CC(=O)Nc2ccc(F)cc2)c1 (centres undefined) | -4.2%
